In PubChem BioAssay (Tox21):
Records with an inconclusive call do not appear. Calls of active or inactive are those of the source. Unless noted, the call rests on the fitted dose curve; in most records, active means well fitted curve in the direction sought with a large enough effect in the repeat runs; inconclusive means weak or mixed curves; inactive means no such curve, though single readings can be large; an effect the other way counts as inactive or inconclusive.

What was measured:
[1] = qHTS assay to identify small molecule agonists of the sonic hedgehog signaling (Shh) pathway (AID 1259368; calls by dose curve;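 further: NIH/3T3-derived 3T3Gli1-Luc cells carrying a stable Gli1-driven firefly luciferase reporter; series mostly up to about 92 µM; nearly all actives have a fitted effect of over 15% in size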)
Procedure, shortened: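 Cells of a mouse NIH/3T3 clone stably expressing luciferase under the Gli1 transcriptional response element are exposed to test chemicals for 24 hr at 37 C. Pathway activation is detected as a rise in luminescence.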

[2] = qHTS assay to identify small molecule antagonists of the sonic hedgehog signaling (Shh) pathway (AID 1259369; calls by dose curve; further: nearly all actives have a fitted effect of over 45% in size; further: potency means the concentration at half of the fitted maximal effect)
Procedure, shortened: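 Cells are plated and held 4hr at 37 C, compounds (DMSO) are pinned in, conditioned medium is added to stimulate the pathway, and after 24hr luciferase reagent is added for 30min before luminescence is read.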

[3] = target: Estrogen receptor beta (Homo sapiens) (UniProt Q92731); assay: qHTS assay to identify small molecule agonists of the estrogen receptor beta (ER-beta) signaling pathway (AID 1259377; active means well fitted activation curve with a large enough effect in the signal ratio in the repeat runs, not every such curve was filed as active; the % refers to the signal ratio)
Procedure, shortened: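 ER-beta-UAS-bla HEK293T (GripTite) cells carrying a UAS-driven beta-lactamase reporter, in medium with 2% charcoal-stripped FBS, were exposed to compounds for 16 hr at 37C; LiveBLAzer B/G FRET substrate was then added and fluorescence read after 2 hours at room temperature.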

[4] = target: Estrogen receptor beta (Homo sapiens) (UniProt Q92731); assay: qHTS assay to identify small molecule antagonists of the estrogen receptor beta (ER-beta) signaling pathway (AID 1259378; active means well fitted inhibition curve with a large enough effect in the signal ratio in the repeat runs, not every such curve was filed as active; the % refers to the signal ratio; further: potency means the concentration at half of the fitted maximal effect)
Procedure, shortened: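 Antagonist mode: compounds added to beta-lactamase reporter HEK293T ER-beta-UAS cells stimulated with E2 (1nM final), 16 hr at 37C. LiveBLAzer B/G FRET substrate, 2 hours room temperature, fluorescence read-out.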

[5] = qHTS assay to identify small molecule agonists of the androgen receptor (AR) signaling pathway in the presence of an antagonist - cell viability counter screen (AID 1259379); further: nearly all actives have a fitted effect of over 25% in size; further: potency means the concentration at half of the fitted maximal effect
Procedure, shortened: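 Cytotoxicity is assessed by CellTiter-Fluor in MDA-kb2 cells carrying an MMTV-driven luciferase reporter. Cells receive 3.0uM nilutamide plus compounds at 15 concentrations and incubate 16 hr at 37C without CO2 before fluorescence reading.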

[6] = qHTS assay to identify small molecule agonists of the estrogen receptor beta (ER-beta) signaling pathway - cell viability counter screen (AID 1259380); further: nearly all actives have a fitted effect of over 30% in size
Procedure, shortened: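 Cytotoxicity is measured in parallel with the reporter screen: after 16 hr compound exposure at 37C and a 2 hr LiveBLAzer step, CellTiter-Glo is added to the same ER-beta-UAS-bla HEK293T wells and luminescence read after 30 min.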

[7] = qHTS assay to identify small molecule agonists or antagonists of the thyroid stimulating hormone receptor (TSHR) signaling pathway - wild type cell line counter screen (AID 1259384; calls by dose curve)
Procedure, shortened: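 Counter screen in untransfected Hek293: compounds (15-point titration, triplicate) plus phosphodiesterase inhibitor Ro20-1724 added after 18 h plating; 30 min RT. Intracellular cAMP via competitive d2/cryptate immunoassay, 1 h incubation.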

[8] = target: Thyrotropin receptor (Homo sapiens) (UniProt P16473); assay: qHTS assay to identify small molecule antagonists of the thyroid stimulating hormone receptor (TSHR) signaling pathway (AID 1259385; calls by dose curve; further: nearly all actives have a fitted effect of over 20% in size)
Procedure, shortened: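 Antagonist mode: compound-treated TSHR-expressing HEK293 cells were stimulated with 1.5 ng/mL TSH (final) in presence of Ro20-1724 for 30 min at RT. HTRF cAMP detection after 1 h; each compound tested at 15 concentrations, triplicate.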

[9] = qHTS assay to identify small molecule agonists of the estrogen receptor alpha (ER-alpha) signaling pathway in the presence of an antagonist - cell viability counter screen (AID 1259386);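 further: cells exposed to compounds for 22 h at 37 °C before the viability read; nearly all actives have a fitted effect of over 30% in size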; further: potency means the concentration at half of the fitted maximal effect
Procedure, shortened: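 Cytotoxicity was measured in parallel with the ERE-luciferase agonist screen, in the same wells. The cells were VM7Luc4E2, which endogenously express ER-alpha, and treatment was with compounds plus 10.0nM ICI-182,780 for 22hr.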

[10] = target: Progesterone receptor (Homo sapiens) (UniProt P06401); assay: qHTS assay to identify small molecule agonists of the progesterone receptor (PR) signaling pathway (AID 1346784; calls by dose curve; further: nearly all actives have a fitted effect of over 30% in size)
Procedure, shortened: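 PR-UAS-bla HEK 293T cells carrying a UAS-driven beta-lactamase reporter were seeded in medium with 2% charcoal-stripped FBS, preincubated 6 hr at 37C, then exposed to compounds in DMSO for 16 hr; agonism was read by LiveBLAzer B/G FRET fluorescence.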

[11] = target: Progesterone receptor (Homo sapiens) (UniProt P06401); assay: qHTS assay to identify small molecule antagonists of the progesterone receptor (PR) signaling pathway (AID 1346795; active means well fitted inhibition curve with a large enough effect in the signal ratio in the repeat runs, not every such curve was filed as active; the % refers to the signal ratio)
Procedure, shortened: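 PR-UAS-bla HEK293T cells carrying a UAS-driven beta-lactamase reporter were plated in medium with 2% charcoal-stripped FBS and rested 6 hr at 37C. Compounds were added with 1 nM R5020 (final) for 16 hr, then FRET substrate loaded 2 hr at room temperature.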

[12] = qHTS assay to identify small molecule antagonists of the progesterone receptor (PR) signaling pathway - cell viability counter screen (AID 1346798); further: nearly all actives have a fitted effect of over 50% in size; further: potency means the concentration at half of the fitted maximal effect
Procedure, shortened: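 PR-UAS-bla HEK293T cells in medium with 2% charcoal-stripped FBS were treated with compounds plus R5020 for 16 hr at 37C. Cell viability was then read by CellTiter-Glo luminescence after 30 min at room temperature in the same wells.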

[13] = qHTS assay to identify small molecule agonists of the progesterone receptor (PR) signaling pathway - cell viability counter screen (AID 1346799; calls by dose curve; further: nearly all actives have a fitted effect of over 45% in size; further: potency means the concentration at half of the fitted maximal effect)
Procedure, shortened: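 PR-UAS-bla HEK293T cells, 3,000 per well in medium with 2% charcoal-stripped FBS, were preincubated 6 hr at 37C, then exposed to compounds for 16 hr; viability was read as CellTiter-Glo luminescence after 30 min at room temperature.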

[14] = qHTS assay to identify small molecule antagonists of the TGF-beta/Smad signaling pathway - cell viability counter screen (AID 1346824); further: nearly all actives have a fitted effect of over 50% in size
Procedure, shortened: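 Cytotoxicity counter-screen run in the same wells as the beta-lactamase Smad reporter read: CellTiter-Glo luminescence after 30 min at room temperature. HEK 293T SBE-bla cells had 5 hr compound exposure at 37 C with TGF-beta1 (0.25 ng/mL stock).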

[15] = qHTS assay to identify small molecule agonists of the TGF-beta/Smad signaling pathway - cell viability counter screen (AID 1346829); further: top concentration of the series differs between compounds; nearly all actives have a fitted effect of over 45% in size
Procedure, shortened: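 Luminescence from CellTiter-Glo, read after a 30 min room-temperature incubation, gives cell viability of SBE-bla HEK 293T cells treated 5 hr with compounds at 37 C.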

[16] = qHTS assay to identify small molecule agonists of the TGF-beta/Smad signaling pathway (AID 1346859; active means well fitted activation curve with a large enough effect in the signal ratio in the repeat runs, not every such curve was filed as active; the % refers to the signal ratio; further: series mostly up to about 77 µM)
Procedure, shortened: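 HEK 293T cells stably carrying a beta-lactamase reporter driven by the Smad binding element were seeded overnight, exposed to DMSO-dissolved compounds for 5 hr at 37 C, 5% CO2, then loaded with FRET substrate for 2 hr at room temperature.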

[17] = target: Thyrotropin-releasing hormone receptor (Homo sapiens) (UniProt P34981); assay: qHTS assay to identify small molecule antagonists of the thyrotropin-releasing hormone receptor (TRHR) signaling pathway (AID 1346877; active means well fitted inhibition curve with a large enough effect in the repeat runs, not every such curve was filed as active; further: series mostly up to about 51 µM)
Procedure, shortened: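 Antagonism is measured as suppression of the calcium response to 1 nM TRH in TRHR-HEK293 cells that have been dye-loaded for 2 h at 37 °C after overnight plating. Each compound is tested at 15 concentrations in triplicate.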

[18] = qHTS assay to identify small molecule antagonists of the estrogen receptor beta (ER-beta) signaling pathway - cell viability counter screen (AID 1259382); further: series mostly up to about 92 µM; nearly all actives have a fitted effect of over 55% in size
Procedure, shortened: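 Cytotoxicity counter screen multiplexed with the beta-lactamase antagonist assay: GripTite HEK293T ER-beta-bla cells were treated 16 hr with test chemicals in the presence of 1nM 17-beta-estradiol, and viability was measured by CellTiter-Glo.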

[19] = target: Estrogen receptor (Homo sapiens) (UniProt P03372); assay: qHTS assay to identify small molecule agonists of the estrogen receptor alpha (ER-alpha) signaling pathway in the presence of an antagonist (AID 1259383; calls by dose curve; further: top concentration of the series differs between compounds; nearly all actives have a fitted effect of over 15% in size)
Procedure, shortened: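 Agonist-mode confirmation in the presence of the ER antagonist ICI-182,780 at 10.0nM final. Breast-derived VM7Luc4E2 reporter cells were exposed to compounds for 22hr, and ERE-driven luciferase was quantified by luminescence.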

[20] = target: Androgen receptor (Homo sapiens) (UniProt P10275); assay: qHTS assay to identify small molecule agonists of the androgen receptor (AR) signaling pathway in the presence of an antagonist (AID 1259381; calls by dose curve; further: nearly all actives have a fitted effect of over 15% in size)
Procedure, shortened: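 Agonist-mode confirmation screen: human MDA-kb2 cells stably expressing luciferase under an MMTV promoter bearing AR and GR response elements, co-treated with 3.0uM nilutamide (final). Luminescence measured after 16hr compound incubation.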

Measured: Potency

Chain of Thyrotropin receptor (Homo sapiens) (P16473 whole entry, looked up): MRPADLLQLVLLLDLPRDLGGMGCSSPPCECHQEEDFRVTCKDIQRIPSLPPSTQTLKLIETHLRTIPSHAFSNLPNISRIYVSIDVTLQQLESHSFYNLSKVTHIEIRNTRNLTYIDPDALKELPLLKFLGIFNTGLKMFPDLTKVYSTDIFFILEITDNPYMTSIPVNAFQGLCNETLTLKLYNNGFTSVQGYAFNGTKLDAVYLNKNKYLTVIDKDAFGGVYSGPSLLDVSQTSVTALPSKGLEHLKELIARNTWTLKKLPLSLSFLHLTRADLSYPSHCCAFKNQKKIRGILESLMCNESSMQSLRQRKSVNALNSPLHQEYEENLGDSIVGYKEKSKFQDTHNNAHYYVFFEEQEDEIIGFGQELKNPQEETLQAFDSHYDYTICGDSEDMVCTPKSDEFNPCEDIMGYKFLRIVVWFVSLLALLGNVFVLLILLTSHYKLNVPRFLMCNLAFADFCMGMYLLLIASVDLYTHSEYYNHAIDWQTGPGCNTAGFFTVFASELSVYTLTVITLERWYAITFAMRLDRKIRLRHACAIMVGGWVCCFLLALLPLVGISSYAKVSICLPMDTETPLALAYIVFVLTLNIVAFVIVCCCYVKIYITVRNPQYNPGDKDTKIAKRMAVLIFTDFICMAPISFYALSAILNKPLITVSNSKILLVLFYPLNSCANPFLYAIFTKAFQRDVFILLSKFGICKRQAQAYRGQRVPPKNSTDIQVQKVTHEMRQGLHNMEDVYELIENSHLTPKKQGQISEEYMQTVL
Chain of Estrogen receptor beta (Homo sapiens) (Q92731 whole entry, looked up): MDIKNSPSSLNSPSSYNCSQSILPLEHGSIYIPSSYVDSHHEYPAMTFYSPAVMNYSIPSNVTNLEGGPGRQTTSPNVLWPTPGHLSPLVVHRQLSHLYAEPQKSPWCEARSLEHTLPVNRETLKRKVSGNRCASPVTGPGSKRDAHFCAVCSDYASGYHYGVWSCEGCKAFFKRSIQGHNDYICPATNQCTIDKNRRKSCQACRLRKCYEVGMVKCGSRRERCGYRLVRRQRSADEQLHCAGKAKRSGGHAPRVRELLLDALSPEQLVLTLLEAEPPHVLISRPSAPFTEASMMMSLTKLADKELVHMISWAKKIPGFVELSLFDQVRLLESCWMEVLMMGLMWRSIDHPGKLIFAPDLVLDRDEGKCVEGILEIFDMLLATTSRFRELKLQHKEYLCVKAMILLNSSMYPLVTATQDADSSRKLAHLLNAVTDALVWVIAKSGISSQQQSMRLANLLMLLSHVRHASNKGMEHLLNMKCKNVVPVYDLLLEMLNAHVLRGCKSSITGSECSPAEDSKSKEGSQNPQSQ
Chain of Progesterone receptor (Homo sapiens) (P06401 whole entry, looked up): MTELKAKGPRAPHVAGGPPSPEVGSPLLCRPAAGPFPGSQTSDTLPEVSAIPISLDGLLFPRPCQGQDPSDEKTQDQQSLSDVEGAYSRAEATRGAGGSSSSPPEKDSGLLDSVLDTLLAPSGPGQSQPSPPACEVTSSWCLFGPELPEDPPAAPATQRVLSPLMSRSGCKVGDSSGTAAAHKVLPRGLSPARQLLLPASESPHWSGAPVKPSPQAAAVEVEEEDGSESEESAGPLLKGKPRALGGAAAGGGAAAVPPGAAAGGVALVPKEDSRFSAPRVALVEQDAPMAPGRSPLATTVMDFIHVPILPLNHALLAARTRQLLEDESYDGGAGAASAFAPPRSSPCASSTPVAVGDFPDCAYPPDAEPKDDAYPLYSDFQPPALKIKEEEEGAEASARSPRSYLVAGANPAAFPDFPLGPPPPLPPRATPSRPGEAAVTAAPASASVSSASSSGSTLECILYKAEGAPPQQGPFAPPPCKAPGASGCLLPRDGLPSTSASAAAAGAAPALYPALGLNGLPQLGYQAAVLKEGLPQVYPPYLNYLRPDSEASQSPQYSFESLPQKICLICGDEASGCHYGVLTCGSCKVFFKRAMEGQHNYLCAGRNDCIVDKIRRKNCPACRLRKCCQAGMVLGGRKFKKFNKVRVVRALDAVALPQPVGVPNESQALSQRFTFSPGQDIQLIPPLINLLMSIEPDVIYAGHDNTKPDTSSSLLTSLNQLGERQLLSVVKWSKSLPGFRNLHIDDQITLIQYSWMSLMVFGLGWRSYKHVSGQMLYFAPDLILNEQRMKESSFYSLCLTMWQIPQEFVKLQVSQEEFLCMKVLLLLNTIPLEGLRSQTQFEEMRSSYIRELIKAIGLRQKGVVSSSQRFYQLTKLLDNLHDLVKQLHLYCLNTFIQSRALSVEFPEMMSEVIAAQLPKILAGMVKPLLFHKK
Chain of Estrogen receptor (Homo sapiens) (P03372 whole entry, looked up): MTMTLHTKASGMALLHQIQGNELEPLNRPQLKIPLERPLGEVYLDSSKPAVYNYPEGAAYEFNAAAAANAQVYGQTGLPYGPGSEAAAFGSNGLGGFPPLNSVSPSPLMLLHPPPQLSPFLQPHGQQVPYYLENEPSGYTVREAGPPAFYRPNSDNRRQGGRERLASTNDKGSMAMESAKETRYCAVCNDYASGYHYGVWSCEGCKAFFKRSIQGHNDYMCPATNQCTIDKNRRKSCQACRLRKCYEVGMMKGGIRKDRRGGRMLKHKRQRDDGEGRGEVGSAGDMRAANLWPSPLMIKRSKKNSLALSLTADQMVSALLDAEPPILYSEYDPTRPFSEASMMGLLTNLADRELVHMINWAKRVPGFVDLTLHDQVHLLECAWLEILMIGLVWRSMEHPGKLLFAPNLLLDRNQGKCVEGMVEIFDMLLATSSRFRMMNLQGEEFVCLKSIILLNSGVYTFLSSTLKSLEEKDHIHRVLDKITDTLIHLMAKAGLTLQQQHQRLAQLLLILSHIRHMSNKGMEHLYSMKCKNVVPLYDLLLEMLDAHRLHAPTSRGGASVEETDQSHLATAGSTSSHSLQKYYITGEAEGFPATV
Chain of Thyrotropin-releasing hormone receptor (Homo sapiens) (P34981 whole entry, looked up): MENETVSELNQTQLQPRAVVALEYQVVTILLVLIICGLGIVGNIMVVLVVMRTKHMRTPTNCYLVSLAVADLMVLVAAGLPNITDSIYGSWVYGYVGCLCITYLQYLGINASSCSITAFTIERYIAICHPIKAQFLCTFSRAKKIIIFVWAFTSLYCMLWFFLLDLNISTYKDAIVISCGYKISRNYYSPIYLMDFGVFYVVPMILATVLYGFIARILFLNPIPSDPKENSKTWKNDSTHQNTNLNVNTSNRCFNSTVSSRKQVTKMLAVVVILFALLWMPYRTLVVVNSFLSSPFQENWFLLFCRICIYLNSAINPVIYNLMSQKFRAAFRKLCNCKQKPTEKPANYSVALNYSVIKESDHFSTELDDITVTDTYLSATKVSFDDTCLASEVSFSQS
Chain of Androgen receptor (Homo sapiens) (P10275 whole entry, looked up): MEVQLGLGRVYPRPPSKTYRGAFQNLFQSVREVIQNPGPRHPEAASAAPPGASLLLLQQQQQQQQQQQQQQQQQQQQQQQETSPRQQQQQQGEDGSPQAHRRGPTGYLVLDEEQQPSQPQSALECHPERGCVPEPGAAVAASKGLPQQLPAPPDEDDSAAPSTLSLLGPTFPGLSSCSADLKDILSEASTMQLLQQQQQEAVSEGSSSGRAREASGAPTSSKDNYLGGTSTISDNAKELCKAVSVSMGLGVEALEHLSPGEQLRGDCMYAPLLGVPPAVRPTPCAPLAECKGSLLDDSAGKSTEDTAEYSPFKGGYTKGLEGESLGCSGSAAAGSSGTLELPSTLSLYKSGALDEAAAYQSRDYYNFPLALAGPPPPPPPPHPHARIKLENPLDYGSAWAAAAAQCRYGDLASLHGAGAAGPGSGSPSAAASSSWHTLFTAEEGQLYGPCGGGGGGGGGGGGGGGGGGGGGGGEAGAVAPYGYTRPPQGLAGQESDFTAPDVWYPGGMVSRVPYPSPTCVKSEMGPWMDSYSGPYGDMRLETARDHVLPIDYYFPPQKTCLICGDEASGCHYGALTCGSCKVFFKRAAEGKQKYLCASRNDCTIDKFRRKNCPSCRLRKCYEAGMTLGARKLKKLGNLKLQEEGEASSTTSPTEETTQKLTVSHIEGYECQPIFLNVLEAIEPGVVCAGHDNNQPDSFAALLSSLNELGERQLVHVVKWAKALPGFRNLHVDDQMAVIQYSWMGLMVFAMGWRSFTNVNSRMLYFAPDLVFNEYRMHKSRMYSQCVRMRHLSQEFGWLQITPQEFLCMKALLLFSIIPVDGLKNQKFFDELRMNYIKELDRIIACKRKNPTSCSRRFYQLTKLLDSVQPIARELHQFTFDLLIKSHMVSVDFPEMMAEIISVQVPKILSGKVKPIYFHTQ

CC(CN=Cc1ccccc1O)N=Cc1ccccc1O (stereo unspecified)
not listed: [18] | [19] | [20]
inactive: all other assays above

CC(C)CCCCCCCOC(=O)c1ccc(C(=O)OCCCCCCCC(C)C)c(C(=O)OCCCCCCCC(C)C)c1
active: [2] 4.78 µM | [13] 42.6 µM
not listed: [11] | [12] | [17] | [19] | [20]
inactive: all other assays above

S=c1[nH][nH]c(=S)s1
not listed: [8] | [20]
inactive: all other assays above

O=C(Nc1ccccc1)c1cc([N+](=O)[O-])ccc1Cl
active: [2] 21.7 µM | [4] 48.6 µM
not listed: [11] | [16]
inactive: all other assays above

CCCCCCCCCCCCCCCCC(=O)O
not listed: [6] | [8] | [19]
inactive: all other assays above

C=CCCC
not listed: [7] | [8] | [12] | [20]
inactive: all other assays above

CCCCCC1CCC(=O)O1 (stereo unspecified)
not listed: [10] | [13] | [20]
inactive: all other assays above

O=Cc1ccc(Cl)c([N+](=O)[O-])c1
not listed: [8] | [10] | [11] | [12] | [20]
inactive: all other assays above

C=C[Si](OCC)(OCC)OCC
not listed: [19] | [20]
inactive: all other assays above

O=C1c2ccccc2C(=O)C1c1ccc2cc(S(=O)(=O)O)cc(S(=O)(=O)O)c2n1
active: [5] 29.5 µM | [9] 26.3 µM | [12] 20.9 µM | [13] 18.6 µM
not listed: [6] | [10] | [11] | [20]
inactive: all other assays above

CC(C)(C)c1cc(C=O)cc(C(C)(C)C)c1O
not listed: [11] | [20]
inactive: all other assays above

CC1(C)CC(=O)CC(C)(C)N1
not listed: [20]
inactive: all other assays above

CC1(C)C(=O)NC(=O)N1CO
not listed: [6] | [11] | [17] | [20]
inactive: all other assays above

CC(C)(O)C(=O)O
not listed: [7] | [8] | [17] | [18] | [19] | [20]
inactive: all other assays above

NC(=O)c1ccccc1
not listed: [11]
inactive: all other assays above

O=C(O)c1ccccc1[N+](=O)[O-]
not listed: [19] | [20]
inactive: all other assays above
